USP10 inh = blocks human USP10 ubiquitin-rhodamine cleavage; Q14694; purified USP10, Ub-rhodamine fluorescence, 60 min; inhibition, % at 20 µM; 47,000 tested, 1.1% active
Target sequence (Q14694 whole entry, looked up): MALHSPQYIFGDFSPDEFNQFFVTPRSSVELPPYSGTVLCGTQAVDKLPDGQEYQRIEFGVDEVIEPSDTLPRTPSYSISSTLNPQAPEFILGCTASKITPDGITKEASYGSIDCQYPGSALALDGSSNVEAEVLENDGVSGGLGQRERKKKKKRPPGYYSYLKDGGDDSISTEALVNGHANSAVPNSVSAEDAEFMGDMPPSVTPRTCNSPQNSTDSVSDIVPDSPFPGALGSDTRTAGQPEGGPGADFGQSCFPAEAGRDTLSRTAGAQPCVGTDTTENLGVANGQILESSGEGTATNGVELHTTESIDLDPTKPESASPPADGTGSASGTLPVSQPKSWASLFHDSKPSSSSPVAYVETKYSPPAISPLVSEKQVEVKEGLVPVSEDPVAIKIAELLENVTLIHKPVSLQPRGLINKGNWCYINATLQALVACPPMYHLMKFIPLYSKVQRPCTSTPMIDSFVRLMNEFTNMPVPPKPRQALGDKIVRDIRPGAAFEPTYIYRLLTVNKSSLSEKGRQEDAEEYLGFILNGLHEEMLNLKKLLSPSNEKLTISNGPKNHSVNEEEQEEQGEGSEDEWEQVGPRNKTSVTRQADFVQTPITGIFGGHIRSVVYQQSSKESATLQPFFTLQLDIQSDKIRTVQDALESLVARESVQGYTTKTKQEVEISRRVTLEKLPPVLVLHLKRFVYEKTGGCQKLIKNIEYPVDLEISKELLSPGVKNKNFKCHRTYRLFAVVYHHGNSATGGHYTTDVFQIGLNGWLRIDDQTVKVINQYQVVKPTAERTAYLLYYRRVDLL
UCHL1 block = human UCHL1 deubiquitinase inhibition; purified UCHL1, Ub-rhodamine cleavage fluorescence; AID 1645859; 47,000 tested, 0.2% active; P09936; inhibition, % at 20 µM
USP8 block = inhibitors of human USP8 deubiquitinase; 47,000 tested, 4.2% active; purified USP8, Ub-rhodamine cleavage fluorescence, 30 min; inhibition, % at 20 µM
USP7 block = inhibitors of human USP7 deubiquitinase; purified USP7, Ub-rhodamine cleavage fluorescence; 47,000 tested, 0.3% active; inhibition, % at 20 µM; Q93009
OTUD3 inh = human OTUD3 deubiquitinase inhibition; Q5T2D3; purified OTUD3, Ub-rhodamine fluorescence, 2 h; inhibition, % at 25 µM; 47,000 tested, 0.7% active
Numbers without * were called inactive. In the library only some 5% were active in any assay of this set; here they are far more common. No stated cut-off is given here; in the data, active means inhibition above about 30%; inactive means the rest.

SMILES | USP10 inh | UCHL1 block | USP8 block | USP7 block | OTUD3 inh
COc1cc2c3c(c4cc(OC)c(OC)cc4c2cc1OC)CN1CCC[C@@H]1C3 | -2 | -6 | -29 | -7 | -25
Cc1ccc(CN2CC[C@@H]3CN(c4ncccn4)CCO[C@@H]3C2)o1 | -6 | -5 | -31 | 0 | 1
CO[C@H]1[C@@H](O)[C@H](C)O[C@H](O[C@H]2[C@H](Oc3cccc4c(O)c5c(=O)oc6ccc(C)c7c(=O)oc(c34)c5c67)O[C@H](C)[C@H](O)[C@@H]2O)[C@@H]1O | -15 | -162 | -329 | -160 | 51*
Cn1c(=O)c2ncnnc2n(C)c1=O | 89* | 50* | 98* | -68 | 90*
COc1ccc(OC)c(-c2c(C#N)c(C)nc3c2N2CCC3CC2)c1 | -1 | -1 | 0 | 8 | 33*
CCOC(=O)[C@]1(C#N)[C@@H]2C=CC(C(C)=O)=CN2[C@@H](C(N)=O)[C@@H]1c1ccc(F)cc1 | -5 | -57 | -187 | -57 | -196
O=C1CSC(c2ccc(F)cc2)c2c(n(C3CCCCCC3)[nH]c2=O)N1 (stereo not given) | 11 | 4 | 83* | 22 | 8
N#Cc1ccc(COC(=O)C(O)(c2ccccc2)c2ccccc2)cc1 | 6 | 6 | 5 | -106 | 11
O=C(CN1CC=C(c2ccccc2)CC1)Nc1ccc2c(c1)OCO2 | -2 | 2 | 8 | 3 | 8
CCCCCC(O)c1c(O)cc2c(c1O)C(=O)c1c(O)cc(O)cc1C2=O (stereo not given) | 33* | 6 | -16 | -104 | -74
COc1cccc2c1N(Cc1ccccc1)C(=O)C21CCN(C(=O)NCC(=O)O)CC1 | 0 | -3 | -1 | 0 | -16
O=C1CCOC[C@]2(CNC[C@H]2c2ccc(F)c(F)c2)N1 | -1 | 0 | 14 | 3 | 0
COC(C)[C@](O)(C(=O)OCC1=CCN2CC[C@@H](O)[C@@H]12)C(C)C (stereo not given in full) | -1 | -1 | 15 | 2 | 12
COc1cc(O)c2c(O)c3c(c4c2c1C1(C4)C(C)=CCCC1(C)C)C(O)C1(O)CC(=O)C(C(N)=O)=C(O)C1(O)C3=O (stereo not given) | -10 | -124 | -313 | -131 | -143
O=c1c2ccccc2nc(CSc2cccc(Cl)c2Cl)n1-c1ccccc1 | 21 | -2 | 30* | 0 | 9
CC1CCCCN1Cc1nc2ccc([N+](=O)[O-])cc2c(=O)n1-c1ccccc1F (stereo not given) | -11 | -12 | -155 | -54 | -23
O=C(c1cc(Cl)c(Cl)[nH]1)c1cc(Cl)cc(Cl)c1O | 40* | -3 | 8 | -10 | 1
Cc1cccc(COc2ccc(C3SCC(=O)Nc4n[nH]c(C)c43)cc2)c1 (stereo not given) | 7 | 8 | 86* | -24 | 13
Cc1cc(OC(C)C(=O)N2CCC3(O)CCCCC3C2)c2c3c(c(=O)oc2c1)CCC3 (stereo not given) | -2 | -3 | -1 | -56 | -11
CC(C)=CCC[C@H](C(=O)O)[C@@H]1CC[C@]2(C)C3=C(CC[C@@]12C)[C@@]1(C)CCC(=O)C(C)(C)C1CC3 (stereo not given in full) | 38* | 0 | 13 | 6 | 11
Cc1ccccc1SCc1nc2ccccc2c(=O)n1-c1cccc(C(F)(F)F)c1 | 7 | 9 | 19 | -14 | 11
CCN(CC)C(=O)C1=NOC2(CCCNC2)C1 (stereo not given) | 1 | -3 | -180 | 2 | 0
Cc1ccc2nc(COC(=O)C(O)(c3ccccc3)c3ccccc3)cc(=O)n2c1 | -2 | 2 | 40* | -15 | -4
Oc1ccc2cc(Br)ccc2c1CN1CC=C(c2ccccc2)CC1 | 2 | 1 | 44* | 2 | 7
Cn1cc(CN2C[C@H]3C[C@H](C(=O)Nc4cccnc4)[C@@H](C2)O3)cn1 | 7 | -1 | 1 | 4 | -3
SMILES | USP10 inh | UCHL1 block | USP8 block | USP7 block | OTUD3 inh
COC(=O)[C@@]1(O)c2c(oc3cccc(O)c3c2=O)OC=C(C)[C@H]1O | 0 | -1 | -10 | -2 | 10
Cc1[nH]nc2c1C(c1cccc(F)c1)SCC(=O)N2 (stereo not given) | 3 | -4 | 3 | -3 | -6
COC(=O)[C@]1(O)O[C@@]2(C(=O)OC)c3c(oc4cc(C)cc(O)c4c3=O)[C@H]3c4c(oc5cc(C)cc(O)c5c4=O)C[C@H]1[C@H]32 | -7 | -21 | -157 | -22 | 32*
CC(C)c1cc2c(c(O)c1O)C1(C(=O)O)CCCC(C)(C)C1CC2 (stereo not given) | 15 | 2 | 1 | 16 | 46*
CN1CC[C@@H]2[C@H](C1)CN2S(=O)(=O)c1ccccc1 | 0 | -2 | -37 | -2 | -11
CC[C@@H]1[C@@H](C)O[C@@](O)([C@@H](C)[C@H](O)[C@H](C)[C@H]2OC(=O)/C=C/C=C/[C@H](C)[C@@H]([C@@H](C)[C@@H](O)[C@H](C)[C@@]3(O)C[C@@H](O[C@H]4C[C@H](O)[C@H](O)[C@H](C)O4)[C@H](CC)[C@@H](C)O3)OC(=O)/C=C/C=C/[C@@H]2C)C[C@H]1O[C@H]1C[C@H](O)[C@H](O)[C@H](C)O1 | 1 | 13 | -15 | 51* | 0
Cc1cc(C)cc(-n2c(CSc3ccc(F)cc3)nc3cc(Cl)ccc3c2=O)c1 | 5 | 3 | 9 | 7 | 7
CN(C)[C@@H]1C(=O)C(C(N)=O)=C(O)[C@@]2(O)C(=O)C3=C(O)c4c(O)cccc4[C@@](C)(O)C3[C@H](O)[C@@H]12 (stereo not given in full) | 62* | 90* | 50* | 89* | 90*
COc1ccc(-c2cc([C@H]3CN4CC[C@H]3C[C@@H]4CO)n(C)n2)cc1OC | -1 | 4 | -2 | 7 | 10
CC(C)=CCCC1(C)C=Cc2c(O)c3c(c(CC=C(C)C)c2O1)O[C@]12C(=C[C@@H]4CC1C(C)(C)O[C@@]2(C/C=C(/C)C(=O)O)C4=O)C3=O (stereo not given in full) | 75* | 64* | 70* | 84* | 77*
O=C1CN=C(c2ccccc2)c2ccccc2N1Cc1ccccc1F | 2 | -1 | 22 | -14 | 1
CCC(CC)n1[nH]c(=O)c2c1NC(=O)CSC2c1ccc2c(c1)OCO2 (stereo not given) | 5 | -1 | 43* | 10 | 8
CC(C)c1cc2c(c(O)c1O)[C@@]1(C(=O)O)CCCC(C)(C)[C@@H]1CC2 | 15 | 8 | 7 | 15 | 36*
COc1c(Cl)ccc2c(=O)c3c(oc12)C1=C2[C@@H](OCO1)[C@@H](OC)c1cc4c(c(O)c1[C@@]2(O)[C@H]3O)C(=O)N(C)[C@H](OC)[C@@H]4O | -8 | 12 | -17 | 4 | 32*
COc1ccccc1-c1cc([C@H]2CN3CC[C@H]2C[C@@H]3CN)n(C)n1 | -9 | -66 | 54* | -46 | -47

Screening data as filed in PubChem BioAssay.
